Active and inactive are the calls of the source. The calls were made as follows: active = hit-call score of the fitted dose curve at least 0.9, where 1 is the maximum; inactive = score below 0.9.

Read-out in the assay: CYP4A11 (gene 1579)
Nature of the assay: LTEA_HepaRG_CYP4A11: Life Technologies and Expression Analysis (LTEA) Assay for CYP4A11 using HepaRG (AID 2283486). To be noted: mRNA level, 48 h; actives raise or lower the signal. How it is done: LTEA_HepaRG is a cell based, multiplexed-readout assay that uses HepaRG, a human liver cell line, with measurements taken at 48 hours after chemical dosing on a 96-well plate.LTEA_HepaRG_CYP4A11 is one of 102 assay component(s) measured in the LTEA HepaRG cell culture assay. It is a marker of NR mediated metabolism.Data from the assay component LTEA_HepaRG_CYP4A11 was analyzed into 1 endpoint. This assay endpoint, LTEA_HepaRG_CYP4A11, was analyzed with bidirectional fitting relative to DMSO as the negative control and baseline of activity. Using a type of inducible reporter, measures of mRNA induction for gain or loss-of-signal activity can be used to understand regulation of transcription factor activity. To generalize the intended target to other relatable targets, this assay endpoint is annotated to the cyp intended target family, where the subfamily is xenobiotic metabolism.
A total of 1060 chemcials from the ToxCast library were tested in eight-point concentration-response experiments. Cell culture and cytotoxicity assays were conducted at Thermo Fisher Scientific's Custom Services facility (Madison, WI). A single lot of human HepaRG cells (Thermo Fisher Scientific, Frederick, MD) was used for the cell culture experiments. 96-well format collagen type I coated plates of human HepaRG cells were prepared using established methods. Briefly, cryopreserved HepaRG cells were thawed, plated at a density of approximately 100,000 cells/well in HepaRG Thaw, Plate, and General Purpose media (HPRG770, Thermo Fisher Scientific), and incubated for 48 hours. 0.5% DMSO was selected as vehicle control to balance the requisite need of DMSO in HepaRG cultures to maintain differentiation (for example, baseline metabolism, proportions of hepatocytes vs. cholangiocytes), while enabling further hepatic receptor pathway activation (for example, PXR and CAR) in response to chemical exposure. 48 hours after plating, the culture medium was replaced with HepaRG Serum-Free Incudtion Media. Cells were exposed to each test chemical in duplicate and maintained in CO2 incubators for another 48 hours. Chemical plates were thawed to room temperature and 200x concentrations of treatment groups were prepared. 8-point conentration-reponse curves were made with the highest exposure at 100 uM, followed by half-log dilutions, all in 0.5% DMSO. Each test plate contained variouse controls, induction positive controls (1mM phenobarbital), cytotoxicity positive controls ([…] aflatoxin B1), vehicle controls (0.5% DMSO), and total lysis controls (0.5% DMSO). Cell morphology images were taken using an Essen IncuCyte FLR automated microscope, with six 96-well plates imaged in about 24 minutes. Images were captured and exported and JPEG files. Spent culture media was transfered to black-well plates for the LDH assay, and remaining media was sorted at -80 C for later use. Cells were treated with RLT buffer and frozen until shipped for gene expression analysis. Total RNA was isolated from the cell suspension in 75 uL of Buffer RLT (Qiagen, Germantown, MD 20874) by Quintiles/Expression Analysis (Durham, NC) using a custom isolation procedure. Total RNA from each plate well was transferred to a preamplification plate. Fluidigm's 96.96 Dynamic ArrayTM (Fluidigm, Amsterdam, the Netherlands) technology was used for gene expression analyses by quantitative reverse transcription polymerase chain reaction (qRT-PCR, performed by Quintiles/Expression Analysis, Durham, NC)89. Standard TaqManTM Assays (Applied Biosystems/ThermoFisher Scientific, Foster City, CA) were used to assess the expression of 93 genes selected based on their selectivity and sensitivity to important hepatic receptors known to be modulated by environmental chemicals; importance in human hepatocyte functionality; and hepatotoxicity. […]
With `c1ccc(Nc2ccccc2)cc1`, the compound was classed as inactive. On to `COCCO`, for which the compound was classed as inactive. As to `CCN(Cc1c(F)cccc1Cl)c1c([N+](=O)[O-])cc(C(F)(F)F)cc1[N+](=O)[O-]`, the AC50 (usually the concentration at which the activity in the assay is half-maximal) was 36.3 µM (active). On to `O=C(O)c1ccccc1`, for which the compound was called inactive. On to `CCCCCCC(C)OC(=O)COc1nc(F)c(Cl)c(N)c1Cl` (stereo not given), for which the compound was classed as inactive. Still for that read-out and setting: the entry for `CC1(C)C(C=C(Cl)Cl)C1C(=O)OCc1cccc(Oc2ccccc2)c1` (stereo not given) is “inactive”. For `O=C(O)C1(C(=O)Nc2ccc(Cl)cc2Cl)CC1`, the AC50 is 84.8 µM (active). Turning to `C[C@]12C[C@H](O)[C@H]3[C@@H](CCC4=CC(=O)CC[C@@]43C)[C@@H]1CC[C@@H]2C(=O)CO`, the compound was called inactive. `CCSC(=O)N(CC(C)C)CC(C)C`: the compound was called inactive.

As for `CCOC(=O)C(C)Oc1ccc(Oc2cnc3cc(Cl)ccc3n2)cc1` (stereo not given), the AC50 was 43 µM (active).

For the compound `CCOC(=O)NCCOc1ccc(Oc2ccccc2)cc1`, the AC50 is 84.1 µM (active). Take `CCCOC(=O)NCCCN(C)C`: the call was inactive. For `CCOC(=O)COc1cc(-n2ncc(C(F)(F)F)c(C)c2=O)c(F)cc1Cl`, the call was inactive. Consider `COc1c(Cl)ccc(Cl)c1C(=O)O`, for which the result was inactive. Consider `S=C([S-])NCCNC(=S)[S-].[Mn+2]`, for which the AC50 was 3.33 µM (active). Turning to `CN(C)C(=O)Nc1ccc(Cl)c(Cl)c1`, the compound was classed as inactive. Regarding `O=C(Nc1ccc([N+](=O)[O-])cc1Cl)c1cc(Cl)ccc1O`, the AC50 is 3.41 µM (active). `CCCCOC(=O)[C@@H](C)Oc1ccc(Oc2ccc(C(F)(F)F)cn2)cc1`: the call was inactive.

Regarding `N#CSCSc1nc2ccccc2s1`, the AC50 is 94.4 µM (active). Turning to `C=CCOC(Cn1ccnc1)c1ccc(Cl)cc1Cl` (stereo not given), the AC50 is 28.1 µM (active). Regarding `CCCCOC(=O)C(C)Oc1ccc(Oc2ccc(C(F)(F)F)cn2)cc1` (stereo not given), the compound was called inactive. In the case of `CCCCOCCOCCOCc1cc2c(cc1CCC)OCO2`, the result was inactive.

As for `CCCN(CCC)c1c([N+](=O)[O-])cc(C(F)(F)F)c(N)c1[N+](=O)[O-]`, the AC50 is 28.9 µM (active). As to `O=C(c1ccc(O)cc1O)c1ccc(O)cc1O`, the compound was classed as inactive. Take `Cc1nn(C)c(Oc2ccccc2)c1C=NOCc1ccc(C(=O)OC(C)(C)C)cc1`: the AC50 was 2.99 µM (active).

Take `CCCOC(=O)c1ccc(C(=O)OCCC)nc1`: the call was inactive. Consider `CCCN(CCC)C(=O)SCC`, for which the compound was classed as inactive. On the same count and under the same terms, the entry for `OB(O)O` is “inactive”; for `COC(=O)c1ccc(I)cc1S(=O)(=O)NC(=O)Nc1nc(C)nc(OC)n1` it is “inactive”; for `COC(=O)c1ccccc1C(=O)O` it is “inactive”.

With `CC(C)(C)[C@@H](O)[C@@H](Cc1ccc(Cl)cc1)n1cncn1`, the AC50 was 50 µM (active). With `C#CCOC(=O)[C@@H](C)Oc1ccc(Oc2ncc(Cl)cc2F)cc1`, the AC50 is 19 µM (active). `CCCCCOC(=O)COc1cc(N2C(=O)C3=C(CCCC3)C2=O)c(F)cc1Cl`: the compound was classed as inactive.

As for `c1ccc2[nH]c(-c3cscn3)nc2c1`, the outcome was inactive. With `CC(C)CCCCCCc1ccc(O)cc1`, the outcome was inactive. For the compound `N[C@@H](Cc1cc(I)c(Oc2ccc(O)c(I)c2)c(I)c1)C(=O)O`, the AC50 was 7.94 µM (active).

On to `CCCCC(CC)COC(=O)c1ccccc1C(=O)O` (stereo not given), for which the AC50 was 50.8 µM (active). Consider `CSC(=O)c1cccc2nnsc12`, for which the call was inactive. `COC(=O)CSc1cc(N=c2sc(=O)n3n2CCCC3)c(F)cc1Cl`: the outcome was inactive. The same measure, in the same setting: as for `CCN(CC)C(=O)c1cccc(C)c1`, the entry is “inactive”.

(Values after PubChem BioAssay (EPA / NIEHS).)
